Source: PubChem BioAssay (NCI)
“And” between values parts separate entries of the source, which are not always exact repeats. Identical values can stand only once. The panel holds about 83,000 compounds, 20% with a hit somewhere; the sample as a whole holds those more often.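 Each cell line was grown in a 96-well plate and treated with one concentration of compound for 48 hours. Values below 10 were considered active.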 The source made the active and inactive calls.

Assays:
Experiment in all cases: NCI-60 one-dose screen, 48 h (100 = growth as untreated, 0 = no growth, -100 = all killed)
[1] = test system: MOLT-4 leukemia; conditions: 10 µM
[2] = test system: SR leukemia; conditions: 10 µM
[3] = test system: RPMI-8226 leukemia; conditions: 10 µM
[4] = test system: OVCAR-8 ovarian; conditions: 10 µM
[5] = test system: SK-OV-3 ovarian; conditions: 10 µM
[6] = test system: OVCAR-3 ovarian; conditions: 10 µM
[7] = test system: HS 578T breast; conditions: 10 µM
[8] = test system: NCI/ADR-RES ovarian; conditions: 10 µM
[9] = test system: T-47D breast; conditions: 10 µM
[10] = test system: BT-549 breast; conditions: 10 µM
[11] = test system: MDA-MB-435 melanoma; conditions: 10 µM
[12] = test system: SW-620 colon; conditions: 10 µM
[13] = test system: MCF7 breast; conditions: 10 µM unless noted
[14] = test system: HCT-116 colon; conditions: 10 µM
[15] = test system: HCC-2998 colon; conditions: 10 µM
[16] = test system: KM12 colon; conditions: 10 µM
[17] = test system: IGROV1 ovarian; conditions: 10 µM
[18] = test system: OVCAR-4 ovarian; conditions: 10 µM

Measured: growth

CC(=O)[O][Hg][c]1c(C)c(C)cc(C)c1C
inactive: [4] 15.3% | [5] 97.5% | [8] 78.1% | [15] 12.5% | [16] 50.5%
active: [1] -5.69% | [2] -27.6% | [3] 7.45% | [6] -93.6% | [7] -1.53% | [9] -27.8% | [10] -70.4% | [11] -91.4% | [12] -93.5% | [13] -6.63% | [14] -98.8%

CC/C(=C/c1ccc(OC)cc1)[N+](=O)[O-]
inactive: [5] 104% | [17] 11.7% | [7] 90.2% | [8] 30.3% | [11] 15.1% | [15] 85.1% | [16] 33.8%
active: [1] 3.8% | [2] 1.84% | [3] -8.7% | [4] 1.78% | [6] -54.6% | [9] -43.7% | [10] -34.5% | [12] -76.8% | [13] -41.5% | [14] -81.3%

Oc1ccccc1-c1ccccc1
inactive: [1] 90.1% and 93.8% | [2] 92% and 87.9% | [3] 98.7% and 93.2% | [4] 100% and 98% | [5] 92.2% and 102% | [17] 97.9% and 107% | [6] 103% and 116% | [7] 104% and 120% | [8] 99.9% and 110% | [9] 94% | [10] 111% and 96.9% | [11] 107% and 111% | [12] 109% and 103% | [13] 98.1% and 94.1% | [14] 109% and 96.6% | [15] 92.7% | [16] 102% and 109%

CC(Cc1ccc2c(c1)OCO2)NN (configuration not stated)
inactive: [1] 78.4% | [2] 91.6% | [3] 91.8% | [4] 97.7% | [18] 106% | [5] 84.8% | [17] 100% | [6] 112% | [7] 93.3% | [8] 98.5% | [9] 77.5% | [10] 96.7% | [12] 98.7% | [13] 91.2% | [14] 85.4% | [15] 101% | [16] 103%

[Cl][Hg][c]1ccc2ccccc2c1
active: [1] -1.79% | [2] -38% | [3] -11.1% | [4] -43.9% | [5] 2.89% | [6] -97.8% | [7] 2.36% | [9] -56.8% | [10] -99% | [11] -76.2% | [12] -92.4% | [13] -61.5% | [14] -100% | [15] -49% | [16] 1.74%
inactive: [8] 63.9%

CC(C)c1cc([N+](=O)[O-])cc([N+](=O)[O-])c1O
inactive: [1] 98.2% | [2] 94.3% | [3] 116% | [4] 104% | [18] 115% | [5] 100% | [17] 111% | [6] 105% | [7] 101% | [8] 97.3% | [9] 97.3% | [10] 96.4% | [11] 108% | [12] 100% | [13] 93.3% | [14] 103% | [15] 87.4% | [16] 88.1%

CCOP(=O)(OCC)C(O)c1ccccc1Cl (configuration not stated)
inactive: [1] 97.8% | [2] 93.2% | [3] 102% | [4] 100% | [18] 106% | [5] 96.5% | [6] 99.5% | [7] 106% | [8] 103% | [9] 89.1% | [10] 109% | [11] 119% | [12] 99.2% | [13] 103% | [14] 98.8% | [15] 102% | [16] 103%

C[CH2][Hg][S]c1ccccc1C(=O)O
active: [1] 0.484% | [2] -5.7% | [3] -17.6% | [4] -98.1% | [6] -100% | [7] -1.53% | [8] -13.9% | [9] -80% | [10] -73.4% | [11] -12.7% | [12] -87% | [13] -95.9% | [14] -88.9%
inactive: [5] 21.1% | [15] 59.8% | [16] 69.9%

CS(=N)(=O)CCC(N)C(=O)O (configuration not stated)
inactive: [1] 112% | [2] 99.9% | [3] 107% | [4] 98% | [5] 108% | [17] 87.5% | [6] 115% | [7] 104% | [8] 100% | [9] 111% | [10] 99.2% | [11] 99.8% | [12] 103% | [13] 101% | [14] 97.1% | [15] 92.7% | [16] 115%

NC(=O)c1cc([N+](=O)[O-])c(Cl)c([N+](=O)[O-])c1Cl
active: [1] -15.3% | [2] -11.2% | [3] 9.48% | [4] -24.6% | [18] -58.8% | [6] -97.4% | [9] -36.7% | [12] -79.9% | [13] -44.4% | [14] -39.2%
inactive: [5] 101% | [8] 20.4% | [10] 68.3% | [11] 11.1% | [15] 39.2% | [16] 19.1%

[Cl][Hg][c]1ccc(Cl)s1
active: [1] -11.5% | [2] -17.1% | [6] -78.7% | [9] -68.5% | [11] 4.96% | [12] -26.9% | [13] -37.1%
inactive: [3] 18.5% | [4] 60% | [18] 11.2% | [5] 98.2% | [17] 26.2% | [7] 59.1% | [8] 57.1% | [10] 14.2% | [14] 15.8% | [15] 111% | [16] 91.1%

Cn1c(O)c(N=O)c(=O)n(C)c1=O
inactive: [1] 101% and 99.9% | [2] 103% and 80% | [3] 110% and 92% | [4] 99.6% and 111% | [5] 108% and 104% | [17] 111% and 114% | [6] 101% and 94.8% | [7] 97.1% and 98.9% | [8] 101% and 102% | [9] 101% and 97% | [10] 109% and 99% | [11] 113% and 93.3% | [12] 97% and 98.9% | [13] 104% and 97.2% | [14] 113% and 97.3% | [15] 107% | [16] 102% and 98.6%

Oc1c(I)cc(I)cc1I
inactive: [1] 98.9% | [2] 101% | [3] 94% | [4] 101% | [5] 109% | [17] 112% | [6] 124% | [7] 119% | [9] 103% | [11] 113% | [12] 107% | [13] 95.4% | [16] 110%

COc1cc(/C=C\[N+](=O)[O-])ccc1O
9.85% (active) and 23.9% (inactive): [13]
7.29% (active) and 67.5% (inactive): [12]
8.06% (active) and 40% (inactive): [2]
inactive: [1] 27% and 79.2% | [4] 65.9% and 93.9% | [5] 101% and 97% | [6] 62.4% and 71.5% | [7] 106% and 94.5% | [8] 83.4% and 98.4% | [9] 32.5% and 71.1% | [10] 56% | [11] 78.5% and 51.3% | [14] 59.3% and 32.9% | [15] 100% and 83.1% | [16] 80.2% and 77.4%
-14.8% (active) and 27.5% (inactive): [3]

C[C@H]1CC[C@@]2(NC1)O[C@H]1C[C@H]3[C@@H]4CC[C@H]5C[C@@H](O)CC[C@]5(C)[C@H]4CC[C@]3(C)[C@H]1[C@@H]2C
inactive: [13] 29.5% [100 µM] and 25.5% [100 µM]

C/C1=C\[C@H](C)C[C@H](C)OC(=O)C[C@H](c2ccc(O)cc2)NC(=O)[C@@H](Cc2c(Br)[nH]c3ccccc23)N(C)C(=O)[C@H](C)NC(=O)[C@@H](C)C1
active: [1] 2.89% | [2] -3.88% | [3] -56.9% | [5] -20.9% | [17] -79.1% | [6] -44.9% | [7] -40.4% | [8] -21.9% | [9] 4.52% | [10] -76.6% | [11] -12.2% | [12] 6.45% | [13] 9.48% | [14] 0.922% | [15] -86.3% | [16] -4.41%

C#CC1(O)CCC(C(C)(C)C)CC1 (configuration not stated)
inactive: [1] 114% | [2] 113% | [3] 102% | [4] 95.5% | [5] 119% | [6] 103% | [8] 106% | [9] 111% | [10] 122% | [11] 89.8% | [12] 106% | [13] 99% | [14] 108% | [16] 100%

C[C@@H]1C[C@@H]([C@H](O)CC2CC(=O)NC(=O)C2)C(=O)[C@@H](C)C1
active: [1] 3.71% | [4] 3.4% | [6] 4.14% | [7] 7.45% | [8] 0.354% | [9] 1.15% | [10] 3.02% | [11] 9.77% | [12] 8.04% | [13] 9.88% | [14] 0.0527% | [15] 2.14% | [16] 5.65%
inactive: [2] 13.8% | [5] 10.9%
